PubChem BioAssay AID485364 (National Center for Advancing Translational Sciences (NCATS), 2010)
Screen size: about 360,000 compounds; about 11,000 (3.1%) were called active. Roughly 4% stayed inconclusive and do not appear here. What follows is part of a selection rich in actives, with near analogues and random picks from the rest. Unmarked numbers belong to inactive results. The call rests on the fitted dose curve; in most records, active means well fitted inhibition curve with a large enough effect; inconclusive means small, poorly fitted or top-dose-only effect; inactive means no such curve, though single readings can be large or run the other way.
Further: nearly all actives have a fitted effect of over 60% in size.
On the % scale 0 is the no-effect control and ±100 the full control effect; potency means the concentration at half of the fitted maximal effect.

These compounds were tested against Schistosoma mansoni thioredoxin glutathione reductase (TGR) (UniProt Q962Y6) (assay: qHTS Assay for the Inhibitors of Schistosoma Mansoni Peroxiredoxins). Conditions: purified TGR, DTNB reduction, TNB absorbance 405 nm; series mostly up to 114 µM; activity change, negative = inhibition: at the top concentration.
Summary of the method: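 TGR 20 nM + NADPH 100 uM (dispensed conc.), cpd preinc 15 min RT; start with NADPH (500 uM addition) then DTNB (15 mM addition). Kinetic TNB absorbance, 405 nm filter. Four-parameter Hill fit across titration.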
CC(CN1CCOCC1)c1ccccc1 (configuration not stated) was tested, and the “activity change, negative = inhibition” value was 2.37%. For COc1ccccc1CNC(=O)c1ccccc1NC(=O)c1nsc2ccccc12, the “activity change, negative = inhibition” value was 0.625%. For COc1ccc(CC(=O)Nc2nc3n(n2)C(c2ccccc2)CC(=O)N3)cc1OC (configuration not stated), the “activity change, negative = inhibition” value was -29.1%. With CC1=NC2(CCCc3c2no[n+]3[O-])N(O)C1(C)C (configuration not stated) the Potency was 44.7 µM (active). O=C(Cn1ncc2c3ccccc3n(Cc3ccccc3)c2c1=O)NC1CCCCCC1 was tested, and the “activity change, negative = inhibition” value was -5.12%. In the case of N=C1C(c2nc3ccccc3s2)=C(O)CN1NC(=O)c1ccc([N+](=O)[O-])cc1, the Potency is reported as 12.6 µM (active). With COc1ccc2cc(CCl)c(Cl)nc2c1 the Potency was 31.6 µM (active). O=C(c1ccco1)N1CCN(C(=S)Nc2cc(F)cc(F)c2)CC1 was tested, and the “activity change, negative = inhibition” value was -32.1%. COC(=O)C1=NN(c2ccccc2)C2C(=O)N(c3ccccc3OC)C(=O)C12 (configuration not stated) was tested, and the “activity change, negative = inhibition” value was 2.8%. With C=CCn1c(SCc2ccc(C(=O)NCCO)cc2)nc2ccccc2c1=O the “activity change, negative = inhibition” value was -27.7%. In the case of Cc1cc(C)nc(N(C#N)CC(=O)Nc2ccccc2)n1, the “activity change, negative = inhibition” value is reported as 11.1%. With CCc1ccc(NC(=O)CN2C(=O)CCSc3ccc(S(=O)(=O)N4CCCC4)cc32)cc1 the “activity change, negative = inhibition” value was -1.49%. In the case of Cc1cccc(NC(=O)c2ccc(COc3ccccc3[N+](=O)[O-])o2)n1, the “activity change, negative = inhibition” value is reported as -4.93%. With C#CCOCCOCCOCCNc1nc(N2CCN(C(=O)[C@H](CCC(=O)O)n3cc(C(N)CO)nn3)CC2)nc(N2CCN(C(=O)[C@H](Cc3ccc(O)cc3)n3cc(C(N)[C@H](C)CC)nn3)CC2)n1 (some centres not stated) the Potency was 35.5 µM (active). CCc1nn(CCCC(=O)NCc2ccccc2OC)c(=O)c2cc3occc3n12 was tested, and the “activity change, negative = inhibition” value was 6.78%. With CCOC(=O)C1Cn2c(nc3c(c2=O)C(C)(CC)Cc2ccccc2-3)S1 (configuration not stated) the “activity change, negative = inhibition” value was -10.3%. For COc1ccc(Cn2ccc3nc(C)c(C(=O)Nc4ccc(C)c(F)c4)cc3c2=O)cc1, the “activity change, negative = inhibition” value was -0.138%. In the case of COc1cccc(-n2cc(C(=O)NCc3cccc(Cl)c3)c3ccccc3c2=O)c1, the “activity change, negative = inhibition” value is reported as -13.4%. In the case of Cc1cc2nc(-c3ccc(NC(=O)c4cc5ccccc5o4)cc3)oc2cc1C, the “activity change, negative = inhibition” value is reported as -1.68%. Cc1c(-c2nsc(NC(=O)c3cccc(Cl)c3)n2)nnn1-c1ccccc1C(F)(F)F was tested, and the “activity change, negative = inhibition” value was 9.29%. COc1ccc(CN(Cc2ccc(OC)cc2)C(=O)c2cccs2)cc1 was tested, and the “activity change, negative = inhibition” value was 15.4%. In the case of CCc1ccc(N(CC)C(=O)CCn2cnc3onc(-c4ccc(F)cc4)c3c2=O)cc1, the “activity change, negative = inhibition” value is reported as -0.879%. COc1ccc(N2C(=O)CC(N3CCC(C(N)=O)CC3)C2=O)cc1 (configuration not stated) was tested, and the Potency was 14.1 µM (active). In the case of CN1CCN(S(=O)(=O)c2ccc(N3CCN(c4ccccc4O)CC3)c([N+](=O)[O-])c2)CC1, the “activity change, negative = inhibition” value is reported as -15.4%. For Cc1cccc(Nc2cc(C)nc(-n3nc(C)cc3C)n2)c1, the “activity change, negative = inhibition” value was 2.04%. In the case of COCCCNC(=O)Cc1ccc(-n2c(C)nc3cccnc32)cc1, the “activity change, negative = inhibition” value is reported as -7.9%. In the case of O=C(Nc1cc(-c2nc3ccccc3o2)ccc1Cl)c1cc([N+](=O)[O-])ccc1N1CCOCC1, the “activity change, negative = inhibition” value is reported as -0.536%.
